Hits are enriched below; roughly 3.1% of the tested compounds scored in any of these assays.
SKKanGAS inh = blocks kanamycin growth of S. pyogenes SKKanGAS strain | actives 1.3% (n = 300,000) | inhibition, % at 7.5 µM | BacTiter-Glo, 6 h;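 active = mean replicate score, as percent of positive control median, at least 50; inconclusive = mean below 50 but one replicate at or above 50; inactive = mean and every replicate below 50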;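 also: strain carries kanamycin resistance gene driven by streptokinase promoter and grows in 40 µg/ml kanamycin; loss of luminescence reflects streptokinase promoter inhibition or plain growth inhibition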
PP5 inh = blocks human protein phosphatase 5 activity | purified PP5c, OMFP substrate fluorescence | actives 0.18% (n = 320,000) | P53041 | inhibition, % at 6.7 µM | AID 1987;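 active = inhibition above the campaign's mean inhibition across all tested compounds plus 3 SD, cut at about 9.5% in these data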
CSC inhib = blocks cancer stem cells; cancer stem cell-like cells viability, luminescence; inhibition, % at 7.5 µM; actives 1.1% (n = 300,000); in the data active = inhibition above about 75%; inconclusive = no clear call, values can overlap the other calls; tested in HMLE shEcad cells
Beta cell apopt = beta cell apoptosis inhibition. INS-1E cytokine-induced death, ATP luminescence, 48 h; percent of positive-control rescue, neutral wells zero. protection from apoptosis, % (no concentration beside the values). actives 0.8% (n = 300,000). AID 435005;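 active = Every replicate reaches about 75%, or at least half do and their mean reaches it too, limit read from the data; inconclusive = At least half of replicates reach the limit but their mean does not; inactive = Under half of replicates reach the limit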;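 also: higher means more ATP so stronger rescue from cytokine killing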
PP1 counter = blocks human PP1-alpha phosphatase, a PP5 counter-screen; P62136; purified PP1alpha, OMFP fluorescence; inhibition, % at 6.7 µM; actives 0.9% (n = 320,000);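 active = inhibition above the mean inhibition of all tested compounds plus 3 SD, computed separately for each screening campaign, cut at about 15% in these data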
Target sequence (P62136 whole entry, looked up): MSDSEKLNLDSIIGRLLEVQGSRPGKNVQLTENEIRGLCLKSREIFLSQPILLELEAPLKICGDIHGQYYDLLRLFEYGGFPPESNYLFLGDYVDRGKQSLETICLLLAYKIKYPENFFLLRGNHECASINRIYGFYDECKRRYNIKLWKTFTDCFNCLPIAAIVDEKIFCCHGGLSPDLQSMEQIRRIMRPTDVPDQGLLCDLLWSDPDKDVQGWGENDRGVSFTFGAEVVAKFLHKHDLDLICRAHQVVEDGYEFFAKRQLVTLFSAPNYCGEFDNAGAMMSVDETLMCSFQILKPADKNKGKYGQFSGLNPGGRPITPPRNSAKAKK
Numbers stand for hits; - = inactive; ? = inconclusive; . = no result given.

SMILES | SKKanGAS inh | PP5 inh | CSC inhib | Beta cell apopt | PP1 counter
CCOc1ccc(C(=O)NC(=S)Nc2cccc(NC(=O)c3ccco3)c2)cc1[N+](=O)[O-] | 65 | - | - | - | -
Nc1nonc1-n1nnc(C(=O)N/N=C/c2cc(Br)ccc2O)c1CNc1ccccc1 | 108.2 | - | 97.3 | 96.5 | 17.0
O=C1NC(=O)/C(=C/c2ccccc2Oc2ccc(Cl)cc2)S1 | 57 | - | - | - | -
O=c1c(Cl)c(N2CCCCC2)cnn1-c1nc2ccccc2[nH]1 | - | - | - | - | -
O=[N+]([O-])c1cccnc1N1CCCCC1 | - | - | - | - | -
O=S(=O)(Nc1cccc(-c2ccc(N3CCCCCC3)nn2)c1)c1ccccc1F | - | - | - | - | -
CN(CC(=O)Nc1cccc(F)c1)C(=O)c1ccc(NC2CC2)c([N+](=O)[O-])c1 | - | - | - | . | -
CCOC(=O)c1c(NC(C)=O)sc2c1CCC(C=NCCCN(CC)CC)=C2Sc1ccccc1 | - | - | - | . | -
O=C(C1=C[C@@H](c2ccc(C(F)(F)F)cc2)C[C@@H](OCCCCO)O1)N1CCN(Cc2ccccc2)CC1 | - | - | - | 116 | -
O=C(C1=C[C@H](c2ccccc2)C[C@H](OCCCCO)O1)N1CCN(Cc2ccccc2)CC1 | - | - | - | - | -
CSCCC(NC(=O)COc1ccccc1)C(=O)NCCOc1ccc(C)cc1 (stereo not given) | - | . | - | - | .
Cc1cc(N2CCCC2=O)cc(C)c1S(=O)(=O)Nc1c(C)nn(C)c1C | - | - | - | - | -
CC(C)Cc1csc(NC(=O)c2ccc(F)cc2)c1C(=O)O | - | - | 121 | - | -
O=C(O)COc1ccccc1/C=N/NC(=O)c1cccc(S(=O)(=O)N2CCOCC2)c1 | - | - | - | - | -
Cc1ccc(C(=O)COC(=O)c2cn(-c3ccccc3)nc2-c2ccccc2)cc1[N+](=O)[O-] | - | - | ? | 99 | -
COc1ccccc1N(C)S(=O)(=O)c1ccc(C(=O)N2CCCC(C(F)(F)F)C2)cc1 (stereo not given) | - | - | - | . | -
Cn1ccc2c([N+](=O)[O-])cccc2c1=O | - | - | - | - | -
Cc1cccc(Oc2cc(NC(=O)Cn3cnc([N+](=O)[O-])n3)cc([N+](=O)[O-])c2)c1 | . | - | - | - | -
Oc1ccc(/C=N/Nc2nc(-c3ccc(Cl)cc3)cc(C(F)(F)F)n2)cc1 | ? | - | 85 | - | -
O=C(CNc1ccccc1)N/N=C/c1c(O)ccc2ccccc12 | 101.4 | - | - | 83.5 | -
Cc1ccc2c(=O)[nH]c(Nc3nc(C)cc(-c4ccccc4)n3)nc2c1 | 89.0 | - | - | - | -
Cc1oc2c(c1C(=O)c1ccccc1)C(=O)C(=O)c1ccccc1-2 | - | - | 98 | 104 | -
O=C(NC1CC2CCCC(C1)N2C(=O)Nc1ccc(F)cc1)c1ccccc1 (stereo not given) | - | - | - | - | -
COc1ccc(N2C(=NC(=O)CC3CCCCC3)SC3CS(=O)(=O)CC32)cc1 (stereo not given) | - | - | - | - | -
Oc1[nH]c(N=C2N=c3ccccc3=N2)c2ccccc12 | 82 | - | - | 113 | -
SMILES | SKKanGAS inh | PP5 inh | CSC inhib | Beta cell apopt | PP1 counter
Nc1ccc(C(=O)NC23CC4CC(CC(C4)C2)C3)cc1 | - | - | - | - | -
C/C(CC(=O)Nc1cc(Cl)ccc1Cl)=N\NC(=O)c1ccccc1Br | - | - | - | - | -
Cc1ccc(NC2CCCN(C(=O)CSc3ccccn3)C2)cc1C (stereo not given) | - | . | - | - | .
COc1ccc(N2CCN(C(=O)c3cc(C)on3)CC2)cc1 | - | - | - | . | -
COc1cc(Cc2cc(N)nc(N)n2)cc(OC)c1OC | 71 | - | - | - | -
CC(C)(C)c1ccc(OCC(=O)Nc2ccc(C(=O)Nc3ccccc3C(=O)O)cc2)cc1 | 83 | - | - | - | -
CCc1ccc(CNc2ccc3c(c2)ncn3C(C)(C)C)cc1 | 57 | - | - | - | -
N#CCc1ccc(NC(=O)c2cc(S(=O)(=O)N3CCOCC3)ccc2Cl)cc1 | - | - | - | - | -
C[C@H](CO)N1C[C@H](C)[C@@H](CN(C)S(=O)(=O)c2cn(C)cn2)Oc2c(NS(=O)(=O)c3ccc(F)cc3)cccc2C1=O | . | . | . | - | .
Cc1sc2nc(C(C)C)nc(SCC(=O)N3c4ccccc4CC3C)c2c1C (stereo not given) | - | - | - | - | -
O=C(COC(=O)c1ccc(O)cc1O)c1ccc2c(c1)OCO2 | 52 | - | - | . | -
O=C(Cc1ccc(Cl)cc1)Nc1ccc2c(c1)C(=O)NC2=O | - | - | 91 | 119 | -
Cc1ccc2c(c1)N(S(=O)(=O)c1ccc(F)cc1)C(C(C)(C)C)CO2 (stereo not given) | - | - | - | - | -
CC(C)(C)c1ccc(NC(=O)COC(=O)C2CCCC2)cc1 | . | - | . | - | -
CC1(C)CC(=O)C2=C(C1)c1c(ccc3ccccc13)NC2c1ccc(C(=O)O)cc1 (stereo not given) | - | - | - | - | -
O=c1oc2cc(O)ccc2cc1-c1nc2c(s1)CCc1ccccc1-2 | . | - | 83.1 | - | -
Cn1c(-c2cc(Br)ccc2O)n[nH]c1=S | 67 | - | - | - | -
COc1ccc(C(=O)NN/C(C)=C/C(=O)C(F)(F)C(F)(F)C(F)(F)F)cc1 | - | - | 123 | 79 | -
Cc1cccc(C(=O)N/N=C/c2ccc(OC3CSC3)cc2)c1 | - | - | 76 | - | -
c1ccc(N2N=C(c3cccs3)CC2c2ccco2)cc1 (stereo not given) | 65 | - | - | - | -
COc1ccc(NC(=O)CSc2nc(SC)ns2)cc1 | - | - | . | - | -
Oc1ccccc1O | . | - | - | - | -
c1ccc2nc3c(cc2c1)CCCCC3 | - | - | - | - | -
COc1ccc2c(c1)C(=O)[C@H](O)[C@@H](c1ccc(OC)c(Br)c1)O2 | - | - | 108 | 109 | -
Cc1ccc(-n2ncc3c(=O)n(CC(=O)N4CCN(c5ccccc5)CC4)cnc32)cc1C | - | - | - | - | -
SMILES | SKKanGAS inh | PP5 inh | CSC inhib | Beta cell apopt | PP1 counter
CC(=O)C1=NN(c2ccccc2)C(c2cccs2)N1c1ccc(N(C)C)cc1 (stereo not given) | - | - | - | 103 | -
COc1cc(/C=C/c2cc[n+](C)cc2)ccc1OCC(=O)Nc1ccc(Cl)c(Cl)c1 | 60 | - | . | - | -
COc1ccccc1N1CCN(C(=O)C(=O)c2c[nH]c3ccccc23)CC1 | - | - | - | - | -
COc1cc(/C=C/c2ccc3c(Br)cc(Br)c(O)c3n2)ccc1O | 97 | - | 115 | - | -
COc1cc(/C=C/c2ccc3cccc(O)c3n2)cc(Br)c1OC | 100 | - | - | - | 15
O=C(Cc1cccc2ccccc12)NCCOc1ccccc1F | - | - | . | - | -
C=CCc1cc(Cl)ccc1OCCn1ccnc1 | - | - | - | - | -
CC(C)(C)c1nnc(N/N=C/c2cc(Br)ccc2O)n(N)c1=O | 78 | - | 112 | 95 | -
CCn1c(/C=C/c2ccccc2F)nc2ccccc2c1=O | - | . | - | - | .

Assay outcomes from PubChem BioAssay.
